The entries come from a sample that favours hits as a whole.
Pf Dd2 inh: Plasmodium falciparum Dd2 growth inhibition; P. falciparum Dd2 growth, SYBR Green, 72 h; Potency, µM (titrated, usually from 28.9 µM), usual class: inhibitors; 4.3% of 120,000 active; AID 1347417; active = well fitted inhibition curve with a large enough effect; also: nearly all actives have a fitted effect of over 65% in size
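Readout: SYBR Green fluorescence, 485 nm excitation, 535 nm emission, after ~16 h lysis at 37C. Before that, Dd2-infected red cells (2.5% hematocrit) grew 72 h with compound, 29 uM top final concentration.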
Hits are given with their value; 0 = inactive; [ ] = remark or other dose.

SMILES	Pf Dd2 inh
COc1ccc(-c2nnc3n2CCN(C(=O)C(C)(C)C)C3)cc1	0
CC(C)C1CN(c2cncc(C(=O)N3CCCC3)n2)CCC(=O)N1CC1CC1 (centres undefined)	0
O=c1n(-c2ccncc2)nc2n1CCN(Cc1cccc3ccccc13)C2	0
O=C1NC(=NC2CCCCC2)C2(CCN(Cc3ccsc3)C2)N1c1cc(F)cc(F)c1 (centres undefined)	0
CC(C)c1ccc2c(c1)NC(c1ccncc1)=NC(c1cccs1)=N2	0
COc1ccc(C(=O)NC[C@H]2C[C@@H]3CCN2C[C@@H]3c2cc(-c3ccc(N(C)C)cc3)nc(C)n2)cc1	0
COCC1CN(C)CC12CCN(C(=O)c1cnco1)CC2 (centres undefined)	0
CC(=O)N1CCC(N[C@H]2C[C@@H](Cc3cc(CN(C)Cc4ccccc4)on3)C2(C)C)CC1	0
Cc1nccn1CC(=O)N1CCCC(c2ccc(C(=O)O)cc2)C1 (centres undefined)	0
O=C(CN1CC2CC(C1)[C@H]1CCCC(=O)N1C2)NCc1ccccn1 (some centres undefined)	0
CNC(=O)NC[C@H]1CCN(Cc2ccccc2)C[C@H]1N(C)C	0
CCOc1ccc(C2NC(=O)N(CC(=O)N3CCC(C)CC3)C3=C2C(=O)OC3)cc1 (centres undefined)	0
Cc1nc(CN(C)C(=O)c2cc(Cn3c(C)nc4ccccc43)on2)cs1	0
Cn1c(CCC(=O)N2CC[C@H](O)C2)nc2cc(S(=O)(=O)N3CCCC3)ccc21	0
O=C(c1ccc(F)c(Cl)c1)N1CCC(c2n[nH]c(=O)n2-c2ccccc2)CC1	0
Cn1cccc1CN1CCC(N2CC(OCC3CC3)C23CCCCC3)CC1 (centres undefined)	0.63µM
CC(C)N1C(=O)CO[C@H](c2ccc(NC(=O)c3ccco3)cc2)[C@H]1CO	0
CCC(CC)C(=O)NC[C@H]1O[C@@H](CC(=O)NCc2ccc(F)cc2)[C@H](O)[C@@H]1O	0
Cn1c(CN2CCCCC2)nc2cc(NC(=O)c3cccc(Br)c3)ccc21	0
CCCN1CCN(CCCNC(=O)c2cc3c(s2)-c2c(C)cccc2OC3)CC1	0
COC(=O)c1c(NC(=O)COc2cc(C)ccc2C(C)C)sc2c1CCC(C)C2 (centres undefined)	0
Cc1ccccc1C(=O)Nc1nnc(S(=O)(=O)N(C)Cc2ccccc2)s1	0
Cc1ccc(NC(=O)c2ccc3c(c2)N(C)C2CCCCCN2C3=O)c(F)c1 (centres undefined)	0
O=C(NCc1ccccc1)N1Cc2[nH]cnc2C[C@H]1c1nc(-c2ccc3c(c2)OCO3)no1	0
CNc1ccc(C(=O)N2CCC(CCn3cccn3)CC2)cn1	0
SMILES	Pf Dd2 inh
O=C(c1ccccc1)N1CC2(Cc3ccccc3NC2=O)C1	0
Cn1c(SCC(=O)Nc2nc3ccccc3s2)ncc(C(=O)Nc2ccc(F)cc2)c1=O	0
CCc1ccc2c(c1)NC(c1ccc(C)cc1)=NC(c1cccs1)=N2	12.6µM
O=C(Nc1ccc(F)c(Cl)c1)c1cc(S(=O)(=O)N2CCCc3ccccc32)ccc1F	10µM
CCCN(CC1CCOC1)S(=O)(=O)c1ccc(F)c(Cl)c1 (centres undefined)	0[5.79 µM]
CN1[C@@H](CCC(=O)N2CCOCC2)CNC(=O)[C@@H]2[C@H]1CCN2Cc1ncc[nH]1	0
NC(=O)c1ccc(-c2cccc3c2CCNC3)s1	0
Cc1ccc(C(=O)N2CC(c3nnc(-c4ccncc4)o3)C3(CCOCC3)C2)c(C)c1 (centres undefined)	0
O=C(CN1CC2CC(C1)[C@H]1CCCC(=O)N1C2)NCC1CCCCC1 (some centres undefined)	0
COc1ccc(NC(=O)Cn2c(N3CCC(C)CC3)nc(C)cc2=O)cc1	0
Cc1cn2nc(C(=O)N3CCN(c4ccccc4)CC3)cc2c(N(C)Cc2ccccc2)n1	0
Fc1ccc2nc(CO[C@H]3CN(Cc4ccccc4)C[C@H]3F)[nH]c2c1	12.6µM
CCN(Cc1ccccc1)C(=O)c1cc2c(N3CCCC3)nc(C)cn2n1	0
COc1ccc(NC(=O)N2C[C@@H]3C[C@H](C2)c2c(NC(=O)Nc4ccccc4)ccc(=O)n2C3)cc1	0
Cn1nccc1C(=O)N1CCC[C@H](n2c(=O)n(C)c3cccnc32)C1	0
CCn1c(C)c(C)c2cc(C(=O)NCc3ccc(F)cc3)ccc21	0
CN(CC(=O)N1CCC(CCOc2ccc(F)cc2)C1)S(=O)(=O)c1cccs1 (centres undefined)	0
CCCC(=O)Nc1nc2c(s1)CC(C(C)(C)C)CC2 (centres undefined)	13µM
COc1ccccc1CC(=O)N[C@@H]1CN(C2CCOCC2)C[C@H]1CN(C)C	0
CN(Cc1ccccc1)Cc1cn(C[C@H]2CC3CCN2C[C@@H]3C(=O)NCc2ccc(F)cc2)nn1 (some centres undefined)	10µM
c1ccc(Nc2cc3c(cn2)CN(CC2CC2)CCN3)cc1	12.6µM
CC(C)c1noc(-c2cn(C3CCN(C(=O)c4ccc(F)c(F)c4)CC3)nn2)n1	0
CCCN(CCC)CCCNC(=O)c1cc2c(=O)n(C)c3ccccc3c2s1	10µM
CC(C)C(=O)N1CCC(Cc2nc(C3CCOCC3)no2)CC1	0
Cc1nc(-c2ccc(N(C)C)cc2)cc([C@H]2CN3CC[C@H]2C[C@@H]3COC(=O)Nc2ccc(C(C)C)cc2)n1	3.98µM
SMILES	Pf Dd2 inh
CNC(=O)[C@@H]1C[C@@H](n2cc(C(C)(C)NC(=O)c3cccc(Cl)c3)nn2)CN1	0
Fc1ccc2nc(CO[C@H]3CN(Cc4cccnc4)C[C@H]3F)[nH]c2c1	0
CC(C)(C)c1ccc(NC(=O)OC[C@H]2C[C@@H]3CCN2C[C@@H]3c2cc(C3CCCC3)nc(-c3ccncc3)n2)cc1	1µM
O=C(c1coc2ccccc12)N1CCN(Cc2cnc[nH]2)CC(O)C1 (centres undefined)	0
O=C(CCC[C@H]1NC[C@@H]2C[C@H]1CN(Cc1ccccc1)C2)NCCN1CCCCC1	0
CNC(=O)c1cccc(-c2cnc(NC(=O)Cc3ccccc3)c3c2CCO3)c1	0
CC(=O)Nc1ccc(CN2C[C@@H](F)[C@@H](OCc3nc4cc(C)c(C)cc4[nH]3)C2)cc1	11.2µM
CCc1cnc(N2CCC3(CC2)C(=O)Nc2cc(OCc4ccccc4)c(OC)cc23)nc1	0
COc1ccc(-c2cc3ccc(O)c(CN4CCCC(C)C4)c3oc2=O)cc1OC (centres undefined)	4.47µM
COC(=O)C(=O)N[C@H]1C[C@@H](Cc2cc(-c3ccccc3)on2)C1(C)C	0
CCNC(=O)N1C[C@@H](F)[C@@H](OCc2nc3ccc(C)cc3[nH]2)C1	0
COc1ccc(-c2c(C)c3cc(OC(=O)N4CCOCC4)ccc3oc2=O)cc1OC	0
C=Cc1ccc(Cn2c(=O)n(CC3CCC(C(=O)NC(C)C)CC3)c(=O)c3sccc32)cc1 (centres undefined)	11.2µM
O=C(C1CCN(S(=O)(=O)c2ccc(Br)s2)CC1)N1CCN(c2ccc(F)cc2)CC1	0
Cc1ccc(-c2noc([C@@H]3CCCN3C(=O)CCCc3ccccc3)n2)cc1	11.2µM
CCN1CCCC2(CCN(C(=O)CCc3n[nH]c(C)c3C)C2)C1=O (centres undefined)	0
CCC(=O)NCCc1nc2cc(NC(=O)c3cccc(Br)c3)ccc2n1C	0
Cc1ccc(-c2noc([C@@H]3CCCN3C(=O)Cc3ccccc3)n2)cc1	0
COCC1(c2n[nH]c(C3CCOCC3)n2)CCC1	0
